In the library only some 2.5% were active in any assay of this set; here they are far more common.
Cruzain noTriton: cruzain (T. cruzi) inhibition without detergent; P25779; purified cruzain, Z-FR-AMC fluorescence, no detergent; Potency, µM, inactives show max response, negative = inhibition, usual class: inhibitors; 2.3% of 200,000 active; AID 1476;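 further: plate controls were enzyme without inhibitor for no effect and buffer without enzyme for full effect; nearly all actives have a fitted effect of over 40% in size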
Target sequence (P25779 123-467 limits assumed): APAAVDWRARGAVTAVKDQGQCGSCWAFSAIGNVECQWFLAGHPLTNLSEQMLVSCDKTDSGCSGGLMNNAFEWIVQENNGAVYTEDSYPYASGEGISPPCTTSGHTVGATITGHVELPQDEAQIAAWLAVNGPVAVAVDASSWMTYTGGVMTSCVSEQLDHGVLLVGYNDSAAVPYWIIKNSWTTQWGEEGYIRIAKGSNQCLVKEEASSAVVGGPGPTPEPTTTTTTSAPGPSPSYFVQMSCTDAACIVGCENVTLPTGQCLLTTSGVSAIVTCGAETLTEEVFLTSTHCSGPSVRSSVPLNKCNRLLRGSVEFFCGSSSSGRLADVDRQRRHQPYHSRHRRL
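Purified cruzain at 1.5 nM, pre-incubated 15 min with compound at room temperature in 100 mM sodium acetate pH 5.5, 5 mM DTT, 0.00005% Triton X-100. Reaction started with 2 uM Z-FR-AMC; AMC fluorescence increase over 60 s gives rate.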
Cruzain Triton: inhibitors of Trypanosoma cruzi cruzain with detergent. P25779. purified cruzain, Z-FR-AMC fluorescence, 0.01% Triton. Potency, µM, inactives show max response, negative = inhibition, hits mostly inhibitors. 0.43% of 200,000 active. AID 1478;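 further: plate controls were neutral wells for no effect and buffer without enzyme for full effect; nearly all actives have a fitted effect of over 40% in size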
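In this qHTS format, compounds are incubated with 1.5 nM cruzain for 15 min at room temperature before 2 uM Z-FR-AMC is added. Release of AMC is followed at 360/450 nm, and progress is taken as the 60 s fluorescence difference.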
* hit, by the source's call; u = inconclusive; ! = not confirmed by another sample. The call rests on the fitted dose curve; in most records, active means well fitted curve in the direction sought with a large enough effect; inconclusive means small, poorly fitted or top-dose-only effect, or another doubt; inactive means no such curve, though single readings can be large; an effect the other way counts as inactive or inconclusive. Potency means the concentration at half of the fitted maximal effect.

SMILES | Cruzain noTriton | Cruzain Triton
Cc1sc(NC(=O)/C=C/c2ccc(C(C)C)cc2)c(C#N)c1C | 25µM* | 1%
Cc1cccc(CN2C(=O)c3ccccc3Sc3ccc(C(=O)NC4CCCCC4)cc32)c1 | 13µM* | 1%
CSCCC(NC(=O)c1ccccc1)C(=O)Nc1ccc(C)cc1 (centres undefined) | -18% | 0%
Cc1nc2nc(NCc3ccc(Br)cc3)[nH]n2c(=O)c1Cc1ccccc1 | 1% | -1%
Cc1ccc(-c2c3c(nc4sc(C(N)=O)c(N)c24)CCC3)cc1 | -3% | -10%
CN1[C@@H]2CC[C@H]1CC(O[C@@H](c1ccccc1)c1ccc(Cl)cc1)C2 (some centres undefined) | 23% | -2%
CN(C)c1ccc(-c2cncnc2NCc2cccs2)cc1 | -9% | -3%
CC(=O)c1ccc(N2C(=O)N(Cc3ccccc3C#N)c3ccccc3S2(=O)=O)cc1 | -20% | -1%
CCOc1cc(C(=O)O)cc(Cl)c1OCC#N | 2% | 4%
CCN1/C(=C2\SC(=S)N(Cc3ccccc3)C2=O)Sc2ccccc21 | 10µM* | -8%
COc1ccc(N(C)S(=O)(=O)c2cccc(C(=O)Nc3ccc(OC)nc3)c2)cc1 | 8% | -2%
CC(C)C(=O)Nc1sc2c(c1-c1nc3ccccc3[nH]1)CCCC2 | 20µM* | -1%
O=C(OCc1ccco1)c1ccc2c(c1)N(Cc1cccc(F)c1)C(=O)c1ccccc1S2 | u | -3%
CCC12C(=O)C(CC)(C(c3ccccc3)=C1c1ccccc1)[C@@H]1C(=O)N(c3ccc(C)cc3)C(=O)C12 (some centres undefined) | u | -4%
CCOc1ccc(CCNC(=O)c2cc3sc(CC)cc3n2C)cc1OCC | u | -17%
Cc1c(NC(=O)CSc2ccc(Cl)cc2)cccc1-c1nc2cc(Cl)ccc2o1 | 25µM* | -1%
COc1ccc(-c2cc(-c3cccs3)c(C#N)c(SCC(=O)NCc3ccco3)n2)cc1 | 7.9µM* | -7%
O=C(/C(=N\Nc1ccc([N+](=O)[O-])cc1)Sc1nnnn1-c1ccccc1)c1ccccc1 | u | -8%
NC(=NCc1ccccc1)NC(=O)c1nc(Cl)c(N)nc1N | 14µM*! | -13%
CCc1ccc(-c2nn(CC(=O)NC3CCCC3)c3c2cnc2ccc(F)cc23)cc1 | -4% | 0%
Cc1ccc(CCNC(=O)c2ccc3c(=O)n(-c4ccc(C)cc4)c(=O)[nH]c3c2)cc1 | 3% | 1%
O=C(Nc1nc2c(s1)CCCC2)c1cc(-c2ccc3c(c2)OCO3)nc2ccccc12 | 5µM* | -4%
CCNc1ncc2nc(-c3ccc(Cl)cc3)c(=O)n(-c3ccccc3)c2n1 | 13% | -1%
CCCn1c2ccc(C)cc2c2nnc(SCCN3CCCCC3)nc21 | u | 14µM*
CCSc1nnc(NC(=O)C2Cc3ccccc3CN2S(=O)(=O)CC)s1 (centres undefined) | -6% | -9%
SMILES | Cruzain noTriton | Cruzain Triton
O=C1CSC(c2nn(-c3ccccc3)cc2-c2cc3ccccc3oc2=O)N1Cc1ccco1 (centres undefined) | u | 25µM*
CCOC(=O)C1=C(CSCC(=O)OC)NC(=O)NC1c1cc(C)ccc1C (centres undefined) | -5% | 5%
Cc1nn(C)c(C)c1CNC(=O)c1cc2n(n1)C(C(F)(F)F)CC(c1cccs1)N2 (centres undefined) | u | -3%
Cc1ccc2nc(SCc3nc(-c4ccccc4C)no3)[nH]c2c1 | -7% | -24%
O=C(/C=C/NNC(=O)c1ccccc1)c1ccc(Br)cc1 | u | -8%
Cc1cccc(NC(=O)/C(C#N)=C/c2ccc(C)o2)c1 | 2% | -9%
O=C(c1ccc2c(c1)OCCO2)N(Cc1cccnc1)c1nc2c(F)cc(F)cc2s1 | 28% | -4%
CC1CCc2c(sc(NC(=O)CSc3ncnc4c3cnn4-c3ccccc3Cl)c2C#N)C1 (centres undefined) | 10µM* | 5%
Cc1ccc(-c2nnc(SCC(=O)Nc3ccc4c(c3)oc3ccccc34)n2C)c(Cl)c1 | u | -4%
Cc1ccc(C)c(CN2C(=O)c3ccccc3S(=O)(=O)c3ccc(C(=O)Nc4cc(F)ccc4F)cc32)c1 | 16µM* | -2%
CC(C)c1ccc(NC(=O)CN2C(=O)COc3ccc(S(=O)(=O)N4CCCCC4)cc32)cc1 | -10% | -6%
C[C@@H](Cc1ccc(Cl)cc1Cl)NO | 19% | 0%
COc1ccc(C2C(=O)N(C3CCCCCC3)CC(=O)N2Cc2ccc(C)cc2)cc1 (centres undefined) | 2% | 1%
Nc1nonc1-c1nc2ccccc2n1CC(=O)N/N=C\c1ccc(-c2ccc(Cl)cc2)o1 | 4µM* | -4%
O=C(Nc1ccc(Cl)cc1)Nc1nnc(Cc2ccc([N+](=O)[O-])cc2)s1 | 7.9µM* | -2%
Cc1nn(-c2ccccc2)c(N2CCCC2)c1/C=N/Nc1ccc(S(=O)(=O)Nc2ccccc2)cc1[N+](=O)[O-] | u | 5%
Cc1sc(NC(=O)Cc2ccc3c(c2)OCO3)nc1-c1ccc2c(c1)CCN2C(=O)c1ccccc1F | 7.9µM* | -1%
CC1=NOC(=O)/C1=C\c1ccc(-c2cccc(Cl)c2)o1 | u | -22%
Cc1ccc(NC(=O)c2cnc(SCC(=O)N3CCCc4ccccc43)n(C)c2=O)cc1C | 14% | 1%
COc1ccc(-c2cc(C#N)nc(N3CCNCC3)n2)cc1 | 32µM* | -24%
CN(C)C(=O)c1ccc2c(c1[N+](=O)[O-])C(=O)c1ccccc1C2=O | -11% | 0%
CCc1nc2nc(C)cc(Nc3ccc(Br)cc3F)n2n1 | -1% | 1%
COc1ccc(C[C@@H](N)c2ccc(OC)cc2)cc1 | -4% | -1%
O=C(c1ccco1)N(Cc1cccnc1)c1nc2ccc(F)cc2s1 | 0% | 0%
COc1ccc(-c2nn(-c3ccccc3)cc2/C=C2/SC(=S)N(Cc3ccco3)C2=O)c(C)c1 | 3.2µM* | 0%
SMILES | Cruzain noTriton | Cruzain Triton
COc1ccc(C2c3[nH]c4ccccc4c3CCN2C(=O)CCC2CCCC2)cc1 (centres undefined) | 16µM* | 4%
COc1cccc(/C=C/c2nc(C#N)c(NCCc3ccccc3)o2)c1 | 30% | -9%
COC(=O)c1sc2cc(C(F)(F)F)cnc2c1-c1ccccc1 | 0% | 3%
CCOC(=O)CSc1nc2ccccc2c(=O)n1CCc1ccc(OC)c(OC)c1 | 0% | 2%
C=CCn1c(SCC(=O)Nc2cccc3ccccc23)nnc1-c1cnccn1 | -12% | -9%
O=C(N/N=C/c1c[nH]c2ccccc12)c1cc(-c2ccccc2)n[nH]1 | 3% | -13%
N#Cc1c(NC(=O)CS(=O)(=O)c2ccc(Cl)cc2)sc2c1CCCCC2 | -10% | -1%
CCOC(=O)c1c(NC(=O)c2ccccc2Cl)sc2c1CCCC2 | -14% | -1%
COC(=O)c1cc(NC(=O)c2cccc(C(F)(F)F)c2)c(=O)oc1C/C=N/OCc1cccc(Cl)c1Cl | 0.79µM* | -28%
Cc1ccc(C(=O)CNc2cccc(Cl)c2)cc1 | -23% | -1%
Cc1ccc(S(=O)(=O)/N=C2/C=C(C3C(=O)CC(C)(C)CC3=O)C(=O)c3ccccc32)cc1 | -16% | -6%
COC(=O)c1ccc(C23CC4(C2)[C@H](CN(C)[C@@H]4c2ccccc2)C3c2ccccc2)cc1 (some centres undefined) | 1% | -4%
Cc1ccccc1C(=O)NCc1nc2cccnc2n1Cc1ccccc1 | 4% | -3%
Cc1ccc(Cn2ccc(NC(=O)c3cc(-c4ccc(Br)cc4)on3)n2)cc1 | 4µM* | 3%
O=C(Nc1cccc(C(=O)N2CCN(c3ccc(Cl)cc3)CC2)c1)c1nsc2ccccc12 | 20µM* | 0%
CCOc1ccc(NC(=O)Cn2nnc(C(=O)OC)c2C(=O)OC)cc1 | -8% | 0%

Screening data from PubChem.
